According to the supplement of paper PMC6555819:

Columns and labels:
Test in all cases: PBM binding z-score (relative to random genomic background probes); higher = stronger binding; sequences stand for … in GC…GCGATTGACAGCGTAGAATGAAGG
[1] = system: FXR:RXRa (NR concentration 270 nM, RXRa partner concentration 90 nM)
Summary of the method: (§1)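 Ligand-free nuclear receptor dimers were bound for 1 h to custom Agilent 4×180K protein-binding microarrays. Detection used antibodies against each partner (one per run). Binding z-scores rest on regression-normalized fluorescence, with random background probes as the reference.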

[2] = system: LXRa:RXRa (NR concentration 270 nM, RXRa partner concentration 90 nM)
Summary of the method: as §1

[3] = system: LXRa homodimer (NR concentration 270 nM)
Summary of the method: as §1

[4] = system: LXRb:RXRa (NR concentration 270 nM, RXRa partner concentration 90 nM)
Summary of the method: as §1

[5] = system: LXRb homodimer (NR concentration 270 nM)
Summary of the method: as §1

[6] = system: PPARa:RXRa (NR concentration 270 nM, RXRa partner concentration 90 nM)
Summary of the method: as §1

[7] = system: PPARg:RXRa (NR concentration 180 nM, RXRa partner concentration 90 nM)
Summary of the method: as §1

[8] = system: PPARg:RXRa 270nM:90nM, anti-RXR (NR concentration 270 nM, RXRa partner concentration 90 nM)
Summary of the method: as §1

[9] = system: PPARg:RXRa 30nM:10nM, anti-RXR (NR concentration 30 nM, RXRa partner concentration 10 nM)
Summary of the method: as §1

[10] = system: PPARg:RXRa 90nM:30nM, anti-RXR (NR concentration 90 nM, RXRa partner concentration 30 nM)
Summary of the method: as §1

Sequence | PBM binding z-score [1] | PBM binding z-score [2] | PBM binding z-score [3] | PBM binding z-score [4] | PBM binding z-score [5] | PBM binding z-score [6] | PBM binding z-score [7] | PBM binding z-score [8] | PBM binding z-score [9] | PBM binding z-score [10]
CCTTATGGGTCACGAGGTTATAGCACGACGAGCG | 6.1 | 3.8 | 0.305 | 3.32 | -0.173 | 5.75 | 8.15 | 6.96 | 4.18 | 6.72
TAGCCTAGGTCAATGGGCCAGTATAGTACGCATC | 3.09 | 2.16 | -0.016 | 1.51 | -0.146 | 3.27 | 2.95 | 2.83 | 0.834 | 1.67
GCAGACAGGCGAAACGCAGGTAACTCAGGGTGGC | -0.64 | -0.615 | -0.761 | -1 | -1.38 | -0.682 | 0.297 | -0.871 | -0.326 | -0.791
GCGACTGGGGCATCAGCGGGTTACCATAACTTAA | -0.361 | -0.573 | -0.505 | 0.433 | -0.992 | 1.11 | 0.815 | 0.669 | -0.383 | 0.237
GATACAGGGTCAGCTAGAGGCCAGAGCATGGAAA | 4.96 | 2.87 | -0.62 | 2.42 | -0.712 | 4.58 | 3.81 | 3.58 | 1.01 | 2.09
TAGCCTAGGCCAGATCGGGCCAGTATACGCTATA | -0.616 | -1.17 | -0.865 | -1.22 | -1.15 | -1.12 | 0.0311 | -1.24 | -0.873 | -1.05
CGTCCAAGGTCAAGGTCAGTGCAAGAGACTCGAA | 7.47 | 5.77 | 1.19 | 4.77 | 0.528 | 5.84 | 6.07 | 6.18 | 2.4 | 5.09
GATACAGGGTCAAGGCCATAGTACGCGTATTGAT | 6.45 | 4.12 | 0.059 | 3.75 | 0.018 | 5.51 | 6.08 | 5.45 | 2.63 | 4.43
CCTACTGGGACACGAAAGGTCATTGATTCAGTGA | 3.84 | 4.83 | 5.13 | 4.17 | 0.785 | 4.65 | 4.68 | 4.72 | 2.24 | 4.34
GCTCCTAGGTCAGGTTGGTCAGCTAACGGGTACG | 1.88 | 1.13 | 0.0623 | 1.09 | 0.0222 | 2.12 | 0.889 | 1.34 | -0.42 | 0.479
GCTAGCAGGCCATGTGGGTCACTCAATGACGGGC | -0.267 | -0.154 | -0.643 | -0.292 | -1.04 | 1.58 | 1.31 | 1.18 | -0.316 | 0.415
TCATATAGGTAACAGGTGAAAGTCGGTGTGGTAA | 0.983 | 1 | 0.422 | 1.24 | 0.411 | 3.53 | 5.3 | 6.22 | 6.28 | 6.73
CGAACTAGGTCAAGGACAGAGAATCTCCGCACGC | 3.32 | 1.95 | -0.0711 | 1.25 | -0.37 | 4.47 | 7.55 | 6.28 | 3.62 | 5.63
CCGACTGGGGCAGAAAGGGTACCATACCATCCGG | -0.642 | -0.505 | -0.574 | -0.581 | -1.48 | 0.209 | 0.831 | 0.193 | -0.692 | 0.0495
CCCTACGGGTCACTCCAGGTTATAGCATCGGAGT | 5.25 | 7.47 | 2.12 | 5.1 | 0.052 | 4.21 | 2.65 | 3.2 | 0.655 | 1.6
GCGTCTGGGGCAAAGCAGGTTACCATAAGGTTGG | 0.56 | 0.162 | -0.429 | 0.26 | -0.82 | 1.26 | 0.532 | 0.46 | -0.355 | 0.0417
AGTATTAGTTGAGACGAGGGCAACCGATAGGTTG | 0.842 | 0.556 | 0.129 | 0.258 | 0.115 | 0.567 | 0.552 | 0.313 | 0.0784 | 0.559
CTGGAAAGGTCGTGCTCAGGTGAGTATACCAAAC | 5.25 | 3.35 | -0.219 | 2.7 | -0.505 | 4.7 | 2.63 | 3.81 | 1.04 | 2.24
TCTATTAGTTGAAGGGCAGCCGACGAGTCCGTTT | 0.906 | 0.864 | 0.0935 | 0.623 | 0.323 | 0.856 | -0.213 | 1.78 | 3.64 | 2.81
TTACCAAGGTGAAGGACGTTGATCCCTCTGTAGA | 0.74 | 0.584 | -0.361 | 0.414 | -0.656 | 1.21 | 0.633 | 1.19 | 0.789 | 1.17
ATCTGTAGGTAAGACTCAGTTCAGTGAAGAACGC | 0.0473 | 0.226 | 0.296 | 0.0254 | -0.0598 | 0.0967 | 0.00745 | 0.0947 | -0.305 | -0.0173
TCTTGTAGATCACTAGAGGTTAAGAAAGTGCGCT | 0.684 | 5.11 | 1.63 | 2.67 | 0.128 | 1.88 | -0.00284 | 1.73 | 2.56 | 2.22
GGAACGAAGGCAAAGTTGATAGCATCTGTCGACG | -0.685 | -0.726 | -0.64 | -0.769 | -1.04 | 1.16 | 2.69 | 4.58 | 2.36 | 4.01
CGTTCAAGGTCAATGCTAGGTCAGTGAAAGCATT | 7.47 | 5.78 | 2.89 | 4.36 | 1.24 | 5.27 | 4.81 | 5.15 | 1.88 | 3.91
